From PubChem BioAssay
BLM helicase inh: blocks DNA unwinding by human BLM helicase; recombinant BLM DNA unwinding, fluorescence dequenching; Potency, µM (series often up to 56.1 µM), for inactives: at the highest dose activity change, negative = inhibition, actives largely listed as inhibitors; 0.2% of 350,000 active;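 also: plate controls were vehicle for no effect and no enzyme for full effect; nearly all actives have a fitted effect of over 35% in size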
RECQ1 inh-1: blocks DNA unwinding by human RECQ1; Potency, µM (top dose mostly 57.3 µM), for the others: top-dose activity, negative = inhibition, most hits filed as inhibitors; RECQ1 DNA unwinding, red fluorescence kinetic read; P46063; 0.54% of 240,000 active;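 also: plate controls were vehicle for no effect and no enzyme for full effect; nearly all actives have a fitted effect of over 30% in size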
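RECQ1T1 50 nM; forked duplex (20 bp + 30-nt ss tails) 200 nM, ATP 2 mM final; pH 8.0, 2 mM MgCl2, 2.5 ug/ml poly(dI-dC); 15 min compound preincubation; discontinuous kinetic read over 2 h at RT.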
APE1 inh: blocks human APE1 abasic DNA cleavage; P27695; recombinant APE1, TAMRA/BHQ-2 abasic DNA cleavage fluorescence; Potency, µM (doses to about 65.8 µM), without a hit: at the highest dose activity change, negative = inhibition, most hits filed as inhibitors; 0.35% of 350,000 active;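 also: plate controls were vehicle for no effect and reference inhibitor for full effect; nearly all actives have a fitted effect of over 55% in size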
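Measures dequenching upon AP-site incision of a 5'-TAMRA/3'-BHQ-2 THF-containing duplex, 50 nM; human APE1 0.75 nM after 15 min room-temperature exposure to compound; kinetic three-point read at one-minute spacing.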
L3MBTL1 inh-1: blocks human L3MBTL1 | Q9Y468 | AlphaScreen L3MBTL1–H3K9me1 peptide binding | Potency, µM (doses to about 57.1 µM), inactives show at the top dose activity, negative = inhibition, most hits filed as inhibitors | 0.66% of 230,000 active | AID 485360; also: % is scaled to controls: 0 for no effect and ±100 for the full control effect; nearly all actives have a fitted effect of over 60% in size
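Displacement of a biotinylated histone H3(1-15) peptide monomethylated at Lys9 (75 nM) from L3MBTL1 (50 nM) was measured by AlphaScreen after a 30 min room-temperature compound incubation; cefsulodin titration served as intraplate control.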
FEN1 inhibitor: human FEN1 inhibition | Recombinant FEN1 flap cleavage, fluorescence, 15 min | Potency, µM (titrated, usually from 114 µM), for inactives: top-dose activity change, negative = inhibition, usual class: inhibitors | 0.35% of 390,000 active; also: % is scaled to controls: 0 for no effect and ±100 for the full control effect; nearly all actives have a fitted effect of over 65% in size
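Read-out was taken twice, immediately and after 15 min, following addition of 50 nM substrate to 10 nM FEN1 that had sat with test compound for 15 min at room temperature. Curves came from a four-parameter Hill model.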
WRN helicase inh: blocks human WRN helicase. WRN helicase unwinding, fluorescent forked duplex, kinetic. Potency, µM (titrated, usually from 114 µM), for inactives: top-dose activity change, negative = inhibition, hits mostly inhibitors. 0.46% of 360,000 active; also: % is scaled to controls: 0 for no effect and ±100 for the full control effect; nearly all actives have a fitted effect of over 55% in size
Target sequence (Q14191 whole entry, looked up): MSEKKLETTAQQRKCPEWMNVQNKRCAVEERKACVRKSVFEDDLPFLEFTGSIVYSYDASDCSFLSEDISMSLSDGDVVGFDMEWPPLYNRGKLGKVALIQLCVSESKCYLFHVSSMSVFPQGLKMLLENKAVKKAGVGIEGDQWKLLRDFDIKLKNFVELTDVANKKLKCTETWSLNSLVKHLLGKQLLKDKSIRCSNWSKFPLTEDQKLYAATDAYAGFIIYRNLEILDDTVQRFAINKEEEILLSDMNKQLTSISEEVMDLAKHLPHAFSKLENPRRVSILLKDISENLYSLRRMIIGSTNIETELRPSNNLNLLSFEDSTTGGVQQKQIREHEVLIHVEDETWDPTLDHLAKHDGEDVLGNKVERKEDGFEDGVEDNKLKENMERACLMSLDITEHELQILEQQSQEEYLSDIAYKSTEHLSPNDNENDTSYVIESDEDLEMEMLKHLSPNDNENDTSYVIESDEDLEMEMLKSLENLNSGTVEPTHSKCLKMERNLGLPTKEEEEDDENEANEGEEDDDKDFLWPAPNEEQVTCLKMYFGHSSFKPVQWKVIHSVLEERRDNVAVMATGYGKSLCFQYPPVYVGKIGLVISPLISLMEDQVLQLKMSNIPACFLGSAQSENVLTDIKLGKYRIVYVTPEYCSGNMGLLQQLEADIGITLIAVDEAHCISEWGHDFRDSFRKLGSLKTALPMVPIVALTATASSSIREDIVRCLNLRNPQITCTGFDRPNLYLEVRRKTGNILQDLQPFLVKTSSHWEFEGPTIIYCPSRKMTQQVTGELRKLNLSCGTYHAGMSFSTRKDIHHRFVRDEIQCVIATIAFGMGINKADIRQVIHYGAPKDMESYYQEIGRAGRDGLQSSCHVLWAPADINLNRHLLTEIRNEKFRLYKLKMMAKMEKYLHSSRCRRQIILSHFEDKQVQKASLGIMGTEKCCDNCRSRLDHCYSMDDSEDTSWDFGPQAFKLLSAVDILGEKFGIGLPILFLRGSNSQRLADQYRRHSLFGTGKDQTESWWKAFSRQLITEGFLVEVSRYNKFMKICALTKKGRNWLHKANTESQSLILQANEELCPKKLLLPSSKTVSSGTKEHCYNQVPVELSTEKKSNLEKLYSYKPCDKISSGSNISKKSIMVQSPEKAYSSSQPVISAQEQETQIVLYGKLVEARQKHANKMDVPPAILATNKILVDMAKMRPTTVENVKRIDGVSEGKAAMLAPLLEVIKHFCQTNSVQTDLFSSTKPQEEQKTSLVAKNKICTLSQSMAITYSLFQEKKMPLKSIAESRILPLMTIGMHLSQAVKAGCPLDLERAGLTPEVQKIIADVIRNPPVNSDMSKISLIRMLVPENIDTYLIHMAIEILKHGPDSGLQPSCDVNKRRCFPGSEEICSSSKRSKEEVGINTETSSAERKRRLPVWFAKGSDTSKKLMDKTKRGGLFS
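Kinetic fluorescence helicase assay: unwinding of a quenched forked DNA duplex (100 nM final) with 2 mM ATP final raises red fluorescence (525/598 nm). Compounds sat 15 min at room temperature with 20 nM WRN beforehand.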
RECQ1 inh conf: confirmation of human RECQ1 helicase inhibitors; RECQ1 helicase DNA unwinding, fluorescence; 28% of 610 active; Potency, µM (highest dose often 229 µM), for inactives: top-dose activity change, negative = inhibition, usual class: inhibitors; shares compounds with RECQ1 inh-1; AID 2708; also: % is scaled to controls: 0 for no effect and ±100 for the full control effect; nearly all actives have a fitted effect of over 45% in size
RECQ1 ADP FP: ADP displacement flagged in RECQ1 inhibitor counter-screen; shares compounds with RECQ1 inh-1; ADP fluorescence polarization displacement counterscreen; Potency, µM (titrated, usually from 228 µM), without a hit: at the highest dose activity change, negative = inhibition, hits mostly inhibitors; 27% of 530 active; AID 2711; also: % is scaled to controls: 0 for no effect and ±100 for the full control effect; nearly all actives have a fitted effect of over 45% in size
RECQ1 inh-2: blocks human RECQ1 DNA unwinding; shares compounds with RECQ1 inh-1; recombinant RECQ1 DNA unwinding, red fluorescence; Potency, µM (doses to about 119 µM), for the others: at the top dose activity, negative = inhibition, actives largely listed as inhibitors; 15% of 1,100 active; AID 504841; also: % is scaled to controls: 0 for no effect and ±100 for the full control effect; nearly all actives have a fitted effect of over 50% in size
L3MBTL1 inh-2: L3MBTL1 binding inhibition validated. shares compounds with L3MBTL1 inh-1. L3MBTL1 methyl-lysine binding inhibition, biochemical qHTS. Potency, µM, usual class: inhibitors. 91% of 500 active. AID 540279; also: nearly all actives have a fitted effect of over 70% in size
L3MBTL1 ctr: counter-screen for L3MBTL1 inhibitors: AlphaScreen signal interference. 500 tested, under 10 active. AlphaScreen counterscreen, signal inhibition. shares compounds with L3MBTL1 inh-1. Potency, µM (series often up to 57.1 µM), inactives show at the highest dose activity change, negative = inhibition, most hits filed as inhibitors. AID 602224; also: 0% is about no effect
Starred values were filed as active, the others as inactive; i = inactive; ? = inconclusive; / = no result shown; + = active, no number; [ ] = dose if it differs, or a comment. Rows were chosen to be rich in hits. Some 1% of all compounds tested hit in one or more screens of this group. Calls follow the shape of the dose curve; as a rule, active = well fitted curve in the direction sought with a large enough effect; inconclusive = small, poorly fitted or top-dose-only effect, or another doubt; inactive = no such curve, though single readings can be large; an effect the other way counts as inactive or inconclusive. Potency is read from the fitted curve at half-maximal effect.

SMILES	BLM helicase inh	RECQ1 inh-1	APE1 inh	L3MBTL1 inh-1	FEN1 inhibitor	WRN helicase inh	RECQ1 inh-2	others
Cc1cc(N=Cc2c(O)n(-c3ccc(C)c(C)c3)c(=O)c3ccccc23)no1	-2%	9%	3%	8%	/	/	/
COc1ccc(C2=Nn3c(nnc3-c3ccccc3Cl)SC2)cc1OC	/	/	-9%	/	/	/	/
C=CC[N@@+]12CC[C@@]34c5ccccc5N5/C=C6/[C@H]7C[C@H]8[C@@]9(CC[N@@+]8(CC=C)C/C7=C/CO)c7ccccc7N(/C=C(/[C@@H](C[C@@H]31)/C(=C\CO)C2)[C@H]54)[C@@H]69	/	/	-1%[21 µM]	/	/	/	/
O=C(O)c1ccc(NC(CSCc2ccc(F)cc2)C(=O)O)c([N+](=O)[O-])c1 (stereo not given)	1%	7%	-2%	/	2%	-2%	/	RECQ1 inh conf=23%;RECQ1 ADP FP=-6%
Cc1ccccc1CN1[C@H]2CCCC[C@@H]2OCCS1(=O)=O	/	/	/	/	-12%	/	/
CC(C)(C)S(=O)N1Cc2cc(C(=O)N3CCc4ccccc4C3)nc(-c3cccc(-c4ccncc4)c3)c2[C@H]1CCO (stereo not given in full)	/	/	/	/	/	-10%	/
COc1cc(-c2no[n+]([O-])c2C#N)cc(OC)c1OC	/	/	-4%	/	/	/	/
C=C(C)CC(C)(C)C	2%	15%	12%	/	/	/	/
O=C1CCCC2=C1C(c1cccs1)Nc1ccc3ncccc3c12 (stereo not given)	-8%	-8%	-7%	1%	2%	-2%	/
Cc1nc(C)c(C(=O)Nc2ncc([N+](=O)[O-])s2)o1	-19%	?	?	40µM*	-35%	?	?	L3MBTL1 inh-2=5.3*;L3MBTL1 ctr=6%
COc1ccc(-c2csc(NC(=O)c3ccc(S(=O)(=O)N4CCc5ccccc5C4)cc3)n2)c(OC)c1	-4%	i	17%	2%	-3%	-18%	/	RECQ1 inh conf=4%;RECQ1 ADP FP=-10%
Cc1ccc(-n2nnc(-c3nccs3)n2)cc1	3%	0.89µM*	?	22%	-8%	8%	0%	RECQ1 inh conf=12%[114 µM];RECQ1 ADP FP=32%[91.9 µM]
Cc1cc(=O)oc2c(CN3CCC(C)CC3)c(O)c(Cl)cc12	-17%	28µM*	?	32µM*	-13%	?	?	L3MBTL1 inh-2=11*;L3MBTL1 ctr=15%
Cc1ccc(NC(=O)c2sc(-n3nc(C)c(CCC(C)C)c3C)nc2C)cc1C	-11%	/	/	/	-4%	/	/
O=Nc1c(O)ccc2cc(S(=O)(=O)O)ccc12	/	/	/	/	?	-7%[11.6 µM]	/
COC(=O)c1cccc(C(=O)Oc2cccc(Br)c2)n1	0%	14µM*	-1%	3%	-3%	-6%	-5%	RECQ1 inh conf=11%[114 µM];RECQ1 ADP FP=28%[91.9 µM]
Cc1ccccc1NC(=O)c1nc2nccc(C)n2n1	1%	-2%	2%	44%	/	/	/
Cc1ccc(S(=O)(=O)c2c(N)n(CCCN(C)C)c3nc4ccccc4nc23)cc1	-4%	-2%	3%	12%	11%	-4%	/
COc1cc(/C=C(\C#N)c2nc3ccccc3s2)cc([N+](=O)[O-])c1O	?	?	?	-18%	?	?	35µM*
CCOC(=O)c1sc2ncnc(NCc3ccco3)c2c1C	-9%	?	?	/	11%	-34%	-9%
Cn1cc(-c2nc3cnc(N4CCNCC4)nc3n(C3CC3)c2=O)c2ccccc21	1%	-7%	?	/	/	/	/
Cc1ccc2nc3c(cc2c1)c(C)nn3-c1ccccc1	-6%	/	21%	/	6%	5%	/
O=C(CSc1nnc(-c2cccc([S+](=O)([O-])N3CCCC3)c2)n1-c1ccccc1)Nc1ccc2c(c1)OCCO2	/	/	17%	/	/	/	/
Cc1noc(C)c1COc1ccc(C(=O)NCc2ccccn2)cc1	-1%	0%	-1%	/	0%	0%	/	RECQ1 inh conf=4%;RECQ1 ADP FP=?
CCOC(=O)c1cc(OC(=O)c2cc(OC)cc(OC)c2)n(-c2ccccc2)n1	0%	/	/	/	-5%	/	/
Cc1ccc(C2=NN=C(NC(=O)CSc3nnc4c5ccccc5n(C)c4n3)SC2)cc1	-17%	11µM*	15%	-28%	3%	-16%	/	RECQ1 inh conf=-2%[114 µM]
O=c1c2c3c(sc2[nH]c(=S)n1Cc1ccco1)CCC3	-30%	13µM*	?	25µM*	?	?	/	RECQ1 inh conf=45µM*;RECQ1 ADP FP=?;L3MBTL1 inh-2=11*;L3MBTL1 ctr=28%
Cn1nc(C(=O)Nc2nc3ccccc3[nH]2)c2ccccc2c1=O	-15%	?	2%	-3%	-15%	-7%	?
